Results published in PubChem BioAssay AID1259415 (National Center for Advancing Translational Sciences (NCATS), 2018).
“And” between values parts separate entries of the source, which are not always exact repeats. Identical values can stand only once. Among all 410,000 compounds or so, about 18,000 (4.4%) were called active. About 7% were inconclusive and are not listed. The sample holds actives, similar compounds and a random draw of the others, so the mix is not that of the screen. Unmarked numbers belong to inactive results. No stated cut-off is given here; in the data, active means activity change below about -60%; inconclusive means no clear call, values can overlap the other calls; inactive means above about -39%.
On the % scale 0 is the no-effect control and ±100 the full control effect.

Test: qHTS Assay for inhibitors of the human cytomegalovirus (HCMV)
Details: HFF cells, HCMV-luciferase reporter, 72 h; at 57.5 µM; stronger effect = lower value
In short: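 Screen run at 2 compound doses on HFFs infected with reporter HCMV, MOI 1 PFU/cell. Luciferase activity from cell lysates at 72 h post infection gave inhibition relative to buffer-only and Salinomycin wells.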
Work on `COc1ccc(-c2c(C)c3ccc(O)c(CN4CCN(C)CC4)c3oc2=O)cc1OC` yielded an activity change, negative = inhibition of 5.43%.
Work on `O=C(NCc1cc(F)cc(C(F)(F)F)c1)C1CCC(=O)N(C2CCCC2)C1` (configuration not stated) yielded an activity change, negative = inhibition of 8.32%.
`Cc1cccc(Cn2cccc(C(=O)Nc3ccc4c(c3)OCCO4)c2=O)c1` gave an activity change, negative = inhibition of -12.1%.
For `COc1ccc(S(=O)(=O)NCc2ccc(C(=O)N(C)Cc3ccco3)cc2)cc1`, the activity change, negative = inhibition was -13.3%.
With `CC(C)(CSc1nncn1/N=C/c1ccco1)NS(=O)(=O)c1ccc(Cl)cc1` the activity change, negative = inhibition was -28.3%.
In the case of `O=C(Cn1cc(SCc2ccccc2)c2ccccc21)N1CCCCC1`, the activity change, negative = inhibition is reported as -27.6%.
For `Cn1c(CCN2CCN(c3ccccn3)CC2)nc2cc(NS(=O)(=O)c3ccc(F)cc3)ccc21`, the activity change, negative = inhibition was -85.1% (active).
In the case of `CCC(C)c1ccccc1NC(=O)CN(C)CC(=O)Nc1ccccc1SC` (configuration not stated), the activity change, negative = inhibition is reported as -37.9%.
`CCc1nc2c(OCCOc3ccccc3)cccn2c1N(C)C(=O)c1ccccc1F` showed an activity change, negative = inhibition of -30.7%.
With `CC(C)N1CCc2c(sc(NC(=O)Cc3ccccc3)c2C#N)C1` the activity change, negative = inhibition was -9.26%.
For `Cn1c(=O)[nH]c(=O)c2c1nc(NCCc1ccccc1)n2Cc1ccc(F)cc1`, the activity change, negative = inhibition was 26.5%.
With `COc1ccc(Cl)cc1NC(=O)Cn1nc(-c2ccc(C)cc2)n(C)c1=S` the activity change, negative = inhibition was 3.99%.
Work on `CC1CCN(C(=O)COC(=O)c2cc(=O)[nH]c3ccccc23)CC1` yielded an activity change, negative = inhibition of 10.6%.
`COc1cc(/C=C/CNC[C@H]2O[C@@H](n3cnc(C(N)=O)n3)[C@H](O)[C@@H]2O)ccc1O` gave an activity change, negative = inhibition of -3.95%.
In the case of `COc1ccc(C(=O)OCC(=O)NCC2CCCO2)cc1[N+](=O)[O-]` (configuration not stated), the activity change, negative = inhibition is reported as 15.2%.
With `CCCCCCCCCCCCn1ccc(=N)cc1` the activity change, negative = inhibition was -96.6% (active).
With `COC(=O)c1c(C)oc(C)c1S(=O)(=O)NCc1ccc(Cl)cc1` the activity change, negative = inhibition was -3.12%.
`COCCCNC(=O)c1c(NC(=O)c2cc(=O)c3cc(C)c(C)cc3o2)sc2c1CCCC2` gave an activity change, negative = inhibition of 11.5%.
With `CC(C)(C)c1ccc(Oc2ccc(N)cc2)cc1` the activity change, negative = inhibition was -86.3% (active).
Work on `CCOc1ccccc1NC(=O)NC1CCCCCCC1` yielded an activity change, negative = inhibition of -14.2%.
With `O=[N+]([O-])c1ccc(C=Nc2ccc(Cl)cc2Cl)s1` the activity change, negative = inhibition was -103% (active).
`N#Cc1ccc(CSc2nnc3ccccn23)cc1` showed an activity change, negative = inhibition of -25.8%.
In the case of `CC(=O)CC[C@@H](C)O[C@@H]1OC(C)[C@H](O)CC1O` (some centres not stated), the activity change, negative = inhibition is reported as -66.6% (active).
Work on `CC(=O)Oc1cc2c(C(=O)NCCN3CCOCC3)c(C)oc2c2ccccc12` yielded an activity change, negative = inhibition of 55.4%.
In the case of `O=C(N/N=C/c1ccc(Br)o1)c1cncc(Br)c1`, the activity change, negative = inhibition is reported as -102% (active).
`CCOC(=O)c1cc2cc(-c3c(C(=O)OCC)oc4cc(O)cc(O)c4c3=O)ccc2o1` showed an activity change, negative = inhibition of -2.73%.
`CCC1(CC)NC(=O)N(CC(=O)OCC(=O)c2cc(C)c(C)cc2C)C1=O` gave an activity change, negative = inhibition of -15.3%.
Compound `CC(C)CCn1c(=O)c2c(nc3n2CCCN3Cc2ccccc2)n(C)c1=O` has an activity change, negative = inhibition of -22.4%.
For `CN(C(=O)CCN1C(=O)/C(=C/c2ccccc2F)SC1=S)C1CCS(=O)(=O)C1` (configuration not stated), the activity change, negative = inhibition was -63.4% (active).
In the case of `CCOCCCNC(=O)c1c(NC(=O)c2nc(SC)ncc2Cl)sc2c1CCCC2`, the activity change, negative = inhibition is reported as 47.5%.
Work on `Cc1cccc(C(=O)Nc2ccc(-c3nc4ncccc4o3)cc2C)c1` yielded an activity change, negative = inhibition of 24.6%.
`O=c1cc2nc(-c3ccccc3)nc(SCCOc3ccc(Cl)cc3)n2[nH]1` showed an activity change, negative = inhibition of 5.21%.
Work on `CC(=O)c1ccccc1OCc1ccc(C(=O)c2ccccc2)cc1` yielded an activity change, negative = inhibition of -23.4%.
For `O=C(CCn1ccc2cc(S(=O)(=O)N3CCCC3)ccc21)NCc1cccc(Cl)c1`, the activity change, negative = inhibition was -10.7%.
`Cc1ccc(C)c(N2CCN(C(=O)CN3C(=O)COc4ccc(S(=O)(=O)N5CCCCCC5)cc43)CC2)c1` showed an activity change, negative = inhibition of -10.9%.
With `CCOc1ccc(NC(=O)CC2C(=O)N(c3cccc(OC)c3)C(=O)N2C2CCCCC2)cc1` (configuration not stated) the activity change, negative = inhibition was 7.53%.
In the case of `COC1=CCC2([N+](=O)[O-])CN(CC(=O)O)CC1([N+](=O)[O-])C2` (configuration not stated), the activity change, negative = inhibition is reported as -16.1%.
`O=C(CCSCc1ccccc1F)N1CCN(c2ccc(Cl)cc2)CC1` gave an activity change, negative = inhibition of -29.1%.
In the case of `CCOC(=O)c1[nH]cnc1C(=O)Nc1ccccc1C`, the activity change, negative = inhibition is reported as -21.4%.
`COCC(C)n1c(SCc2ccc(C(=O)OC)o2)nc2ccccc2c1=O` (configuration not stated) gave an activity change, negative = inhibition of -23%.
`COc1ccccc1N1CCN(c2ccc(=O)n(CC(=O)NCc3ccc(OC(C)C)cc3)n2)CC1` gave an activity change, negative = inhibition of 13.7%.
With `CCOC(=O)[C@]12Cc3cc(OC)ccc3[C@H]1N(C(C)C)C(=O)c1ccccc12` the activity change, negative = inhibition was -109% (active).
Work on `FC(F)(F)c1cc(Nc2nc3ccccc3c3nncn23)ccc1Cl` yielded an activity change, negative = inhibition of -13.6%.
With `O=C(CSc1oc(-c2ccc(F)cc2)nc1S(=O)(=O)c1ccc(Br)cc1)NC1CCCCC1` the activity change, negative = inhibition was 5.22%.
With `CC(C)CNC(=S)NNC(=O)c1ccccc1OC(F)F` the activity change, negative = inhibition was 2.34%.
In the case of `CCOc1ccc(NC(=O)CCc2c(C)nn(-c3ccc(N4CCCC4)nn3)c2C)cc1`, the activity change, negative = inhibition is reported as -23.2%.
Work on `CNC(=O)CN1C(=O)c2cccnc2Sc2ccccc21` yielded an activity change, negative = inhibition of 16.8%.
In the case of `Cc1cc(NC(=O)/C=C/C(=O)N(c2ccccc2C)C(C(=O)NC2CCCC2)c2ccc(F)cc2)no1` (configuration not stated), the activity change, negative = inhibition is reported as -73.5% (active).
`CCC/C(=N\O)c1c[nH]c2ccccc12` gave an activity change, negative = inhibition of 26.6%.
With `O=C(c1ccco1)N(Cc1nc2ccccc2c(=O)[nH]1)C1CCCC1` the activity change, negative = inhibition was -0.921%.
`COc1ccc(N(C)S(=O)(=O)c2ccc3c(c2)CC(C)N3C(=O)C2CC2)c(OC)c1` (configuration not stated) showed an activity change, negative = inhibition of -22.8%.
For `CCN(CC)CCNC(=O)c1cc2c(=O)oc3ccc(C)cc3c2s1`, the activity change, negative = inhibition was 3.23%.
In the case of `COc1ccc(OC)c(NC(=O)C2CCN(S(=O)(=O)c3ccc(C)cc3)CC2)c1`, the activity change, negative = inhibition is reported as -12.3%.
With `Oc1c(C(c2ccccc2Cl)N2CCOCC2)sc2nc(-c3ccco3)nn12` (configuration not stated) the activity change, negative = inhibition was -16.1%.
With `CC(=O)Nc1ccc(NC(=O)CCCc2nc(-c3ccc(C(C)(C)C)cc3)no2)cc1` the activity change, negative = inhibition was -87.3% (active).
In the case of `Cc1ccc(-n2nc3c(c2NC(=O)CCC2CCCCC2)CS(=O)C3)cc1` (configuration not stated), the activity change, negative = inhibition is reported as -68.2% (active).
Work on `O=C(C1CCC1)N1CCc2cc(S(=O)(=O)NCc3cccnc3)ccc21` yielded an activity change, negative = inhibition of -32%.
For `Cc1ccc(C(CNC(=O)Nc2ccccc2)N2CCN(C)CC2)cc1` (configuration not stated), the activity change, negative = inhibition was -29.6%.
In the case of `COc1ccc(C(=O)Nc2ccccc2C(=O)N/N=C/c2ccc(O)c(OC)c2)cc1`, the activity change, negative = inhibition is reported as -71.4% (active).
With `CCc1cc2c(cc(C(=O)OC)n2Cc2nc(-c3ccc(C)cc3)oc2C)s1` the activity change, negative = inhibition was 4.7%.
With `OCCC1CN(Cc2ccc3nsnc3c2)CCN1C1CCCCC1` (configuration not stated) the activity change, negative = inhibition was 11.1%.
`Cc1ccc(OCCCCN2CCCCC2)c(Br)c1` showed an activity change, negative = inhibition of -23.7%.
Compound `Cc1ccc(C(O)P(=O)(OC(C)C)c2ccc(N(C)C)cc2)cc1` (configuration not stated) has an activity change, negative = inhibition of 15.1%.
Compound `Cc1[nH]c2ccccc2c1C(c1ccccc1)c1cccs1` (configuration not stated) has an activity change, negative = inhibition of -20.6%.
In the case of `COc1cc(NC(=O)COC(=O)c2cc(S(=O)(=O)N3CCOCC3)ccc2F)cc(OC)c1`, the activity change, negative = inhibition is reported as -68.7% (active).
With `CC(Sc1nnc2c(n1)C1CCC2(C)C1(C)C)C(=O)Nc1ccccc1` (configuration not stated) the activity change, negative = inhibition was -60.9% (active).
`O=C(Nn1cc(C(=O)N2CCN(c3ccccc3F)CC2)c2ccccc2c1=O)c1cnccn1` showed an activity change, negative = inhibition of 43.2%.
For `COc1cc(CN(CC2CCCO2)C(=O)c2ccccc2F)cc(OC)c1OC` (configuration not stated), the activity change, negative = inhibition was -11.3%.
In the case of `Cc1ccc(Cl)cc1N1CCN(C(=O)c2cccn3c(=O)c4cc(Cl)ccc4nc23)CC1`, the activity change, negative = inhibition is reported as -4.38%.
`CC(C)c1ccc(NC(=O)c2ccc(Cn3nc(N4CCN(c5ccccc5)CC4)ccc3=O)o2)cc1` showed an activity change, negative = inhibition of -19.5%.
With `COC(=O)c1sccc1S(=O)(=O)N(CC(=O)Nc1ccc(C)c(F)c1)c1ccc(C)c(C)c1` the activity change, negative = inhibition was -9.21%.
`CC1CCCN(c2cc3c(cc2F)c(=O)c(S(=O)(=O)c2cccc(Cl)c2)cn3Cc2ccccc2)C1` (configuration not stated) showed an activity change, negative = inhibition of -26.5%.
`CCOC(=O)CC1COCCN1C(=O)c1cc(COc2ccc(F)c(F)c2)on1` (configuration not stated) gave an activity change, negative = inhibition of 53.9%.
With `Cc1nc(Nc2ccc3c(c2)OCCO3)c2nnn(Cc3ccccc3Cl)c2n1` the activity change, negative = inhibition was -91.8% (active).
For `CN(c1cccc(NC(=O)c2ccc(CN3CCc4ccccc4C3)cc2)c1)S(C)(=O)=O`, the activity change, negative = inhibition was -74.1% (active).
In the case of `CCn1c(C)c(C)c2cc(C(=O)N3CCN(c4cccc(C)c4C)CC3)ccc21`, the activity change, negative = inhibition is reported as 0% and 13.6%.
For `CCc1nc2ccc(C(=O)N3CCN(c4cc(Cl)ccc4C)CC3)cc2nc1CC`, the activity change, negative = inhibition was 33.5%.
For `COc1ccc(C(=O)N2CCC(c3nc4ccccc4o3)CC2)cc1`, the activity change, negative = inhibition was 43.5%.
`c1ccc2c(C[n+]3csc4ccccc43)cccc2c1` gave an activity change, negative = inhibition of 91.5%.
Compound `Cc1cc2oc(C(=O)N(Cc3ccc(Cl)cc3)Cc3ccco3)c(C)c2cc1Cl` has an activity change, negative = inhibition of -14.8%.
`CCCCc1nn2c(=O)cc(COC(=O)c3cccc(NC(=O)COc4ccccc4)c3)nc2s1` gave an activity change, negative = inhibition of 31.4%.
Compound `Cc1ccccc1CN1CCC(CNC(=O)c2cc3ccc4cccnc4c3[nH]2)CC1` has an activity change, negative = inhibition of -34.7%.
With `COc1ccc(Cn2cc(C(=O)c3ccc(C)cc3)c(=O)c3cc(OC)c(OC)cc32)cc1` the activity change, negative = inhibition was -22.1%.
`N#Cc1ccc(CSc2ncccn2)cc1` showed an activity change, negative = inhibition of 4.06%.
Compound `CC1CCN(c2ccc3c(c2)S(=O)(=O)c2cc(C(=O)O)ccc2C3=O)CC1` has an activity change, negative = inhibition of 22.6%.
`Cc1cc(C)n(CC(C)NCc2c(C(=O)N3CCOCC3)nc3c(C)cccn23)n1` (configuration not stated) gave an activity change, negative = inhibition of 16%.
In the case of `N#CCc1ccc(NC(=O)c2ccccc2C(=O)Nc2ccc(CC#N)cc2)cc1`, the activity change, negative = inhibition is reported as -72.2% (active).
